# Sampled rows, rich in hits. Any-hit rate of the full collection: about 5.8%.
# 12-LOX inh = inhibitors of human 12S-lipoxygenase ALOX12 | purified 12hLO, xylenol orange hydroperoxide absorbance | Potency, µM (titrated, usually from 108 µM), for the others: at the highest dose activity change, negative = inhibition, most hits filed as inhibitors | 580,000 compounds, 1.1% hits; note: % is set by controls: 0 for no effect and ±100 for the full control effect
# Target sequence (P18054 whole entry, looked up): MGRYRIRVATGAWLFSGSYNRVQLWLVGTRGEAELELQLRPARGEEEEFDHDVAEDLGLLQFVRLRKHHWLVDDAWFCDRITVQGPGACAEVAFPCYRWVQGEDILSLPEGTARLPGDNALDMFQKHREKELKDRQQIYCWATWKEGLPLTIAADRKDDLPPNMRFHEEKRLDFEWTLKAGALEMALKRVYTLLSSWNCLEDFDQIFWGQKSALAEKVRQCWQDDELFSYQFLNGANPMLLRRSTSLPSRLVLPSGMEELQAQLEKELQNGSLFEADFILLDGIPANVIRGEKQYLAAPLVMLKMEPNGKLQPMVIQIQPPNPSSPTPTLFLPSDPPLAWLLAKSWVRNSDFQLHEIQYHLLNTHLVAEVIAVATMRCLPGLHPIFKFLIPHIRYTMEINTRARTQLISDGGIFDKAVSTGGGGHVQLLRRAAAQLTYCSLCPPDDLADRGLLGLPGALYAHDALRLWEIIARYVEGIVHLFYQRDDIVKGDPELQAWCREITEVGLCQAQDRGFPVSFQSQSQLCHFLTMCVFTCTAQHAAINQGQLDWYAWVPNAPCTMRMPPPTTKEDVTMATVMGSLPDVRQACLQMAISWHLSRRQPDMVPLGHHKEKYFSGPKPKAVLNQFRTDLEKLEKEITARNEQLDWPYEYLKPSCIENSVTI
#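 Hydroperoxide product was detected by ferrous iron/xylenol orange as the 573 to 405 nm absorbance ratio. Arachidonic acid at 40 uM (final) was turned over for 30 min at room temperature by 150 nM human 12hLO, pH 7.0 Hepes buffer, after 15 min compound preincubation.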
# MCF10A rerep = inducers of DNA re-replication in MCF 10A breast cells. AID 624296. MCF 10A DNA re-replication, Hoechst nuclear intensity, 48 h. Potency, µM (highest dose often 46.1 µM), for the others: at the top dose activity, positive = re-replication, usual class: activators. 350,000 compounds, 2.9% hits; note: % of control where 0% means no effect; nearly all actives have a fitted effect of over 50% in size
# PINK1 expr mod = changes PINK1 expression; PINK1 immunofluorescence, high-content cytometry, 24 h; Potency, µM (highest dose often 76.6 µM), for the others: at the top dose activation (PINK1 increase), hits mostly activators; 410,000 compounds, 0.2% hits; AID 624263; active = well fitted activation curve with a large enough effect; inconclusive = small, poorly fitted or top-dose-only effect; cell line not stated here; note: % of control where 0% means no effect; nearly all actives have a fitted effect of over 65% in size
#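 PINK1 protein, normally rapidly degraded, was detected by immunofluorescence after 24 hour compound treatment of a stable cell line. Titration data (5 concentrations) came from laser-scanning cytometry, with CCCP-treated wells as controls.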
# SW480 rereplic = induces DNA re-replication in SW480 colon adenocarcinoma cells. SW480 DNA re-replication, Hoechst DNA content imaging, 48 h. Potency, µM (doses to about 46.1 µM), for inactives: at the top dose re-replication activation, usual class: activators. 340,000 compounds, 1.8% hits. AID 624297; note: % of control where 0% means no effect; nearly all actives have a fitted effect of over 55% in size
#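 Cells (250 per well) received 23 nL compound or DMSO by pin tool and were kept 48 hr at 37 C, 5% CO2. Nuclei were then stained with Hoechst for 40 min and scanned for DNA content.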
# KB-V1 MDR tox = KB-V1 MDR subline cytotoxicity; 400,000 compounds, 3.4% hits; Potency, µM (highest dose often 46.1 µM), most hits filed as cytotoxic; KB-V1 MDR cells viability, CellTiter-Glo, 72 h; note: % is set by controls: 0 for no effect and ±100 for the full control effect; nearly all actives have a fitted effect of over 60% in size
#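 Following 72 h at 37 degrees C with compound, KB-V1 cell viability was read by CellTiter-Glo luminescence, medium being phenol-red-free DMEM plus 10% FBS; concentration-response parameters came from normalized, curve-fitted qHTS data.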
# KB-3-1 tox = KB-3-1 parental cell cytotoxicity | KB-3-1 viability, CellTiter-Glo ATP luminescence, 72 h | Potency, µM (titrated, usually from 46.1 µM), most hits filed as cytotoxic | 400,000 compounds, 1.4% hits; note: % is set by controls: 0 for no effect and ±100 for the full control effect; nearly all actives have a fitted effect of over 60% in size
#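 Screening of KB-3-1 cells (DMEM, 10% FBS, phenol-red free) ran from lowest to highest compound concentration; after 72 h at 37 °C viability was read luminescently and curves fitted.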
# An asterisk follows results filed as active; i = inactive; u = inconclusive; x = no result shown; ! = repeats disagree; [ ] = another dose, or the depositor's remark. Unless noted, calls come from the whole dose curve; as a rule, active = well fitted curve in the direction sought with a large enough effect; inconclusive = small, poorly fitted or top-dose-only effect, or another doubt; inactive = no such curve, though single readings can be large; an effect the other way counts as inactive or inconclusive. Potency is the fitted concentration of half-maximal effect.
SMILES,12-LOX inh,MCF10A rerep,PINK1 expr mod,SW480 rereplic,KB-V1 MDR tox,KB-3-1 tox
CC(C)C(=O)Nc1ccc2c(ccn2CCN2CCOCC2)c1,-46.7%,x,x,x,x,x
CC1(C)C(O)=C(c2nc3ccccc3[nH]2)C(=N)N1c1ccccc1,0.0%,u,u,9.2µM*,u,u
COc1ccccc1-c1nn2c(-c3ccco3)nnc2s1,-3.7%,19.4%,-3.6%[38.3 µM],-8.5%,10.3µM*,i
Clc1ccc(-c2nc3cnccn3c2NC2CCCC2)cc1,x,20.6µM*,-2.8%,23.1µM*,6.51µM*,u
COc1cc(C2NC(=O)NC(C)=C2C(=O)OCc2ccc(C)cc2)cc(OC)c1OC (centres undefined),25.8%,0.9%,4.3%,u,i,i
CN1c2ccccc2-c2nc(SCC(=O)Nc3ccccc3Br)ncc2S1(=O)=O,6.0%,x,x,x,x,x
CC(=O)Nc1ccc(/C(C)=N\OC(C)C(=O)Nc2cccc(C)c2)cc1 (centres undefined),-23.8%,x,x,x,x,x
Cc1cc(/C=C2\SC(=S)N(Cc3ccco3)C2=O)c(C)n1-c1ccccc1,-27.8%,5.8µM*,2.8%,-1.6%,i,i
COc1ccc(C)cc1CN(C)C(=O)NCc1ccc(S(=O)(=O)N2CCCCC2)cc1,47.9%,x,x,x,x,x
CN(C)S(=O)(=O)c1ccc2[nH]cc(/C=C/c3nc4ccccc4c(=O)n3-c3ccccc3)c2c1,-7.4%,u,11.2µM*,3.26µM*,u,i
Cc1ccc(-c2csc(NC(=O)CN3CC(C)OC(C)C3)n2)cc1 (centres undefined),-1.1%,18.4µM*,1.9%,u,u,23.1µM*
CCCCN1CCCCC1CNc1ccc2nnnn2n1 (centres undefined),-2.2%,x,x,x,x,x
COc1ccc(C(=O)C[n+]2cccc3cc(OC)ccc32)cc1,-15.1%,-3.1%,-0.5%,-1.3%,i,16.4µM*
O=C1CC(O)(c2ccccc2)C(c2ccccc2)=C1c1ccccc1 (centres undefined),-16.7%,17.4%,1.7%,-2.4%[9.22 µM],17.8µM*,u
COc1ccc(-c2noc(CC3CCN(C(=O)c4ccccc4OC)CC3)n2)cc1,38.2%,x,x,x,x,x
CCn1c(/C=C/c2ccccc2Cl)nc2ccccc2c1=O,u,16.4µM*,7.5%,u,i,i
COc1ccc(NS(=O)(=O)c2ccc(N3CCCC3)c(N)c2)cc1,-5.1%,-11.3%,1.5%,-15.6%,i,u
Cc1ccc(C)c(N2CCN(CC3CCCCC3)CC2)c1,4.47µM*,16.1%,13.6%,7.8%,i,i
CCCCOc1ccc(Nc2cc(Cl)ccc2C(=O)O)cn1,u,16.4µM*,2.0%,7.1%,i,i
Nc1cc2nsnc2cc1Br,u,u,12.0%,18.4µM*,i,i
C/C(=N/NS(=O)(=O)c1ccc(Cl)cc1)c1ccncc1,u,-22.5%,-0.4%,-26.1%,u,i
CCCCCCCNC(=O)C1(CC2CC(c3cccc(Br)c3)=NO2)CCN(C(=O)CCCCCBr)CC1 (centres undefined),39.8µM*,u,-0.3%,28.9%,i,u
COc1ccc(CNC(=O)c2c(C)oc3c2C(=O)c2ccccc2C3=O)cc1,u,4.61µM*,-0.9%,20.6µM*,i,u
Cc1cc(-n2c(C)cc(C(=O)CSc3nnnn3-c3ccc(Cl)cc3)c2C)no1,-16.5%,6.51µM*,x,-13.2%,i,i
COc1ccc(NC(=O)c2ccc3nc(-n4cccc4)sc3c2)cc1,-4.5%,x,x,x,x,x
SMILES,12-LOX inh,MCF10A rerep,PINK1 expr mod,SW480 rereplic,KB-V1 MDR tox,KB-3-1 tox
CC(=O)NC[C@@H]1C=C(C)[C@H](Cc2nc3ccc(F)cc3[nH]2)C[C@H]1C(C)C,64.5%[176 µM],x,x,x,x,x
CC(=O)N1Cc2ccccc2CC2(CCCN(CC3CCCCC3)C2)C1 (centres undefined),6.7%[6.33 µM],x,x,x,x,x
O=C(Nc1ccncc1)c1ccc2c(c1)C(=O)N(C1CCCCC1)C2=O,0.0%,4.9%,0.1%,0.4%,i,i
Cc1cc(C=C(C#N)C#N)c(C)n1-c1ccncc1,-40.9%,x,x,x,x,x
CCOc1ccc(NC(=O)N2CCc3cc(OC)c(OC)cc3C2CNC(=O)c2ccco2)cc1 (centres undefined),25.2%,x,x,x,x,x
CC(=O)c1cccc(NC(=O)CSc2nncn2CCc2cccs2)c1,-5.7%,x,x,x,x,x
CCCCn1cc(C(=O)c2cc(Br)ccc2O)cc(C#N)c1=O,329.2%,u,17.8µM*,-0.1%,u,u
C=CCn1c(SCC(=O)Nc2cc(C)nn2-c2ccccc2)nnc1C1CCCCC1,1.1%,0.4%,70.3%[38.3 µM],-2.5%,5.8µM*,i
CC(C)(C)OC(=O)COc1cc(OCC(=O)OC(C)(C)C)c2c(=O)cc(-c3ccccc3)oc2c1,-12.1%,6.6%,5.8%[38.3 µM],-3.0%,20.6µM*,i
Cc1ccc2nc(N3CCN(Cc4nnnn4C4CCCC4)CC3)c(C#N)cc2c1,-24.3%,u,0.3%,-6.3%,20.6µM*,i
COc1ccc(NC(=O)N2CCN(c3nc(C)cc(N4CCOCC4)n3)CC2)cc1,-3.5%,x,x,x,x,x
Cc1cccc(OCC(=O)Nc2onc3c2CC(C)CC3)c1 (centres undefined),10.3%,x,x,x,x,x
CC(C)Cn1c(N)c(C(=O)NCCN2CCOCC2)c2nc3ccccc3nc21,-1.2%,-4.9%,0.2%[38.3 µM],-0.2%,23.1µM*,i
CC(C)(C)c1ccc(S(=O)(=O)N(CCCN2CCOCC2)Cc2cccs2)cc1,u,5.8µM*,7.7%,u,i,i
CCOC(=O)c1ccc(NC(=O)CCS(=O)(=O)c2cc(-c3cc(C)no3)ccc2OC)cc1,-6.8%,x,x,x,x,x
CC(C)c1ccc(NC(=S)NC2CCN(Cc3ccccc3)CC2)cc1,u,28.4%,-3.0%,u,20.6µM*,u
O=C1OCCN1C(=O)[C@H]1[C@H](c2ccc(Cl)cc2)C(c2ccccc2)=NN1c1ccc(Br)cc1,u,u,0.1%,23.1µM*,i,i
CC(=O)c1ccc(NC(=O)CSc2nc(N3CCOCC3)nc(N3CCOCC3)n2)cc1,16.7%,5.2%,-0.2%,-5.2%,u,i
NC(=O)c1nsc(C(=O)N(c2ccccc2)C(C(=O)NC2CCCC2)c2ccc3ncccc3c2)c1N (centres undefined),-3.2%,20.6µM*,1.7%,18.5%,i,i
COc1ccc(CCN2C(=O)CSC2=S)cc1OC,u,11.6µM*,-1.2%,14.6µM*,5.8µM*,6.51µM*
O=[N+]([O-])c1ccc(/C=N/n2cnc3ccccc32)s1,-12.7%,u,-0.7%,4.11µM*,u,u
COC(=O)/C(=C/c1ccccc1)NC(=O)c1ccco1,0.1%,9.5%,0.1%,-1.7%,i,i
O=C(O)C(c1c[nH]c2cc(Cl)ccc12)N1CCN(C(c2ccccc2)c2ccccc2)CC1 (centres undefined),7.94µM*,x,x,x,x,x
COc1ccc([C@H]2CN(c3ccccc3)C(=O)[C@@H]2CC(=O)Nc2ccccc2)cc1,2.1%,x,0.2%,x,u,i

# Screening data deposited in PubChem by National Center for Advancing Translational Sciences (NCATS).
